14-3-3 Bad PPI: disrupts binding of bovine 14-3-3 zeta to phospho-Bad peptide. P63103. TR-FRET 14-3-3zeta/Dy647-pBad peptide displacement, 1 h. inhibition, % at 21.7 µM. hit rate 0.71% among 220,000. AID 781;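 active = inhibition above about 70%, limit read from the data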
Target sequence (P63103 whole entry, looked up): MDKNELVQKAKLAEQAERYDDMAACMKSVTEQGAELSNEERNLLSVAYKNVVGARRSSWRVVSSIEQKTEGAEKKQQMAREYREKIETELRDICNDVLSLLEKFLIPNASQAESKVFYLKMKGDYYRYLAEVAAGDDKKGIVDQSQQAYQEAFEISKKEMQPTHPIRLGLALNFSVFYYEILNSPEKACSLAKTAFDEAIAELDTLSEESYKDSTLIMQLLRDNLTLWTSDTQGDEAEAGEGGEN
Mcl1 Bid PPI: Mcl-1/Bid interaction inhibition; Q07820; TR-FRET Mcl-1/Bid-Dy647 peptide binding, 1536-well; inhibition, % at 21.7 µM; hit rate 0.97% among 220,000; AID 1021;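 active = compounds that cut the binding signal by more than half at the single screening dose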;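 note: His-tagged Mcl-1 with europium anti-His antibody binding Bid BH3 peptide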
Target sequence (Q07820 whole entry, looked up): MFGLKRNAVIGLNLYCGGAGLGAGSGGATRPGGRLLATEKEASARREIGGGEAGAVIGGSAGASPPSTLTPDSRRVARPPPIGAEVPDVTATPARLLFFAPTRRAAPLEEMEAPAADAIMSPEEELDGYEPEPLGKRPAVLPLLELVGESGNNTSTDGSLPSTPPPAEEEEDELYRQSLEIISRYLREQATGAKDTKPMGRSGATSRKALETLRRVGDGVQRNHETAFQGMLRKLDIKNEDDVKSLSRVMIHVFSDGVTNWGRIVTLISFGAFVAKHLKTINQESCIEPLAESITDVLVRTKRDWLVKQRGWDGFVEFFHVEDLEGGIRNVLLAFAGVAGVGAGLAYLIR
Hck-Nef inh: human Hck-Nef kinase inhibition; P08631; Recombinant Hck-YEEI plus Nef, Z-Lyte FRET kinase assay; inhibition, % at 20 µM; hit rate 0.68% among 220,000; AID 463187;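 active = Hck-Nef kinase inhibition above about 50%, limit read from the data; inactive = inhibition below that limit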
Mcl1-Noxa inh: disrupts binding of human Mcl-1 to Noxa peptide. TR-FRET Mcl-1/Noxa peptide binding, 2 h. inhibition, % at 21.7 µM. hit rate 1.5% among 220,000;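 active = compounds that cut the protein-peptide binding signal by more than 50% relative to plate controls in a single-dose test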;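 note: His-tagged Mcl-1 with rhodamine Noxa BH3 peptide and terbium anti-His antibody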
eIF4E-4G inh: inhibitors of eIF4E and eIF4G interaction in translation initiation; P63073+Q04637; TR-FRET eIF4E-eIF4GI(517-606) binding, 2 h; inhibition, % at 21.7 µM; hit rate 0.37% among 220,000;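 active = inhibition above about 30%, limit read from the data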
Bim-Mcl-1: human Bim-Mcl-1 interaction inhibition. Q07820. Bead-based flow cytometry, Bim peptide-Mcl-1 binding. inhibition, % at 10 µM. hit rate 0.1% among 190,000. AID 1009; in the data active = inhibition above about 40%
Large screens that a line does not name were inactive; [ ] = remark or other dose. Most compounds without a hit are left out; they make up all but 3.5% or so of the library.

CC(=O)N(C)C1=C(O)c2ccccc2C(=O)C1=O	14-3-3 Bad PPI 70
O=[N+]([O-])c1ccc2nnn(O)c2c1	none
O=c1c2cc(Br)cc(Br)c2oc2nc3n(c(=O)c12)CCCS3	none
O=c1[nH]c(SCc2cccc(F)c2)nc2c1CCCC2	none
CCCCOCC1CC(CC#CCN2CCCCC2)C(=O)O1 (stereo not drawn)	14-3-3 Bad PPI 78
N#Cc1c(/N=C/c2ccco2)oc(-c2ccccc2)c1-c1ccccc1	14-3-3 Bad PPI 93[fluorescence artefact?]
O=C1Nc2ccc(Br)cc2/C1=C/C(=O)c1ccc2c(c1)OCO2	Mcl1 Bid PPI 72, Mcl1-Noxa inh 105 (no result: Bim-Mcl-1)
OCC[C@H]1C[C@@H](O)[C@H](O)[C@]2(CCCCO2)O1	none (no result: Bim-Mcl-1)
CC1Cc2ccccc2N1C(=O)c1ccc2c(c1)nnn2C (stereo not drawn)	none
O=C(Cc1ccccc1)Nc1scc(-c2ccccc2)c1C(=O)N1CCOCC1	Mcl1 Bid PPI 86.1
O=C(C1=C[C@H](c2coc3ccccc3c2=O)C[C@H](OCCCCO)O1)N1CCN(Cc2ccc3c(c2)OCO3)CC1	none
Cc1cnc(NC(=O)c2ccc(OCC3CCCO3)cc2)s1 (stereo not drawn)	Hck-Nef inh 58.7
CCN1/C(=C/c2ccc3cc(C)ccc3[n+]2C)Sc2ccc3sccc3c21	Mcl1-Noxa inh 60
Cc1cc(=O)[nH]c(N/N=C/c2cn(CCC#N)nc2-c2ccccc2)n1	none
O=C(NC(=S)NCc1ccccc1)c1ccc2c(c1)OCO2	none
CCc1ccc(/C=C(/C#N)C(N)=S)s1	none
CCN(CC)S(=O)(=O)c1cccc(NC2=NCCCCC2)c1	none (no result: Bim-Mcl-1)
O=C(Nc1ccc2oc(=O)ccc2c1)c1ccc(-c2ccc(Cl)cc2)o1	Mcl1 Bid PPI 56
Cc1cc(C)c(S(=O)(=O)/N=C2\C=CC(=O)C(Cl)=C2)c(C)c1	Mcl1-Noxa inh 95.5
O=Cc1ccc2oc3nc4n(c(=O)c3c(=O)c2c1)CCCS4	Mcl1-Noxa inh 72.8
Cc1cccc(Cn2c(C(C)O)nc3ccccc32)c1 (stereo not drawn)	none
O=[N+]([O-])c1ccc(Sc2cccc[n+]2[O-])c2nonc12	Mcl1-Noxa inh 61.7 (no result: Bim-Mcl-1)
CCOc1ccc(N2C(=O)CC(S/C(N)=N/N=C/c3cccs3)C2=O)cc1 (stereo not drawn)	none
CC(=O)Nc1ccc(S(=O)(=O)N(Cc2ccccc2)c2ccccc2F)cc1	none
COc1ccc2c(c1)nc(SCC(=O)c1cccs1)n2C	14-3-3 Bad PPI 70.5
CCN1C(=O)C(C)S/C1=N\S(=O)(=O)c1ccc(F)cc1 (stereo not drawn)	Mcl1-Noxa inh 75
OCCC1CN(Cc2cnc(-c3ccc(Cl)cc3)nc2)CCN1C1CCCC1 (stereo not drawn)	none (no result: Bim-Mcl-1)
CC(NC(=O)c1ccccc1Cl)C1COc2ccccc2O1 (stereo not drawn)	none
O=C(O)c1ccc(N2C(=O)/C(=C/C=C/c3ccccc3)SC2=S)cc1	none
O=C(CCN1CCCCC1c1cccnc1)NCc1ccccc1 (stereo not drawn)	none
CS(=O)(=O)c1nsc2nc(=O)c(/C=C3\C=Nc4ccccc43)c(N)n12	none
Cc1cccn2c(=O)c3cc(C#N)c(=N)n(CCCN4CCOCC4)c3nc12	none (no result: 14-3-3 Bad PPI, Mcl1 Bid PPI, Mcl1-Noxa inh, eIF4E-4G inh, Bim-Mcl-1)
COc1cc(-c2ncc3ccccn23)cc(OC)c1OC	14-3-3 Bad PPI 73
Cc1ccc(S(=O)(=O)CC2CSc3nc4ccccc4n32)cc1 (stereo not drawn)	none
COc1ccccc1CNc1nc(-c2cc(C)n(C)c2C)cs1	14-3-3 Bad PPI 96, Mcl1 Bid PPI 65, Hck-Nef inh 67, Mcl1-Noxa inh 90, eIF4E-4G inh 47
Cc1ccc2nc(NC(=O)c3ccc(-c4nc5ccccc5s4)s3)sc2c1	14-3-3 Bad PPI 83[fluorescence artefact?], Mcl1 Bid PPI 79, Mcl1-Noxa inh 52
COc1ccc(N2C(=O)C(CN3CCCCC3)C2c2ccccc2)cc1 (stereo not drawn)	14-3-3 Bad PPI 89
C(=C\c1nccc2c1[nH]c1ccccc12)/c1ccccc1	Hck-Nef inh 163.8 (not shown: Bim-Mcl-1)
O=C(Nc1nc(-c2ccccc2)cs1)c1ccco1	eIF4E-4G inh 66 (no result: Bim-Mcl-1)
Cc1ccc2c(CN3CCN(S(=O)(=O)/C=C/c4ccccc4)CC3)cc(=O)oc2c1	none
O=C(Nc1nc2c(F)cc(F)cc2s1)C1CC(=O)N(Cc2ccco2)C1 (stereo not drawn)	Mcl1-Noxa inh 59 (no result: Bim-Mcl-1)
Nc1nc(=S)c2ncn(C3OC(CO)C(O)C3O)c2[nH]1 (stereo not drawn)	Mcl1-Noxa inh 89 (no result: Bim-Mcl-1)
COc1ccc(-c2nnc(Nc3nc4c(OC)cccc4s3)o2)cc1	Mcl1 Bid PPI 56, Mcl1-Noxa inh 57
Cn1c(=O)c2nc3ccccc3nc2n(C)c1=O	none
CCOC(=O)N1CCN(c2c(NCCc3ccccc3)c(=O)c2=O)CC1	none
COCCn1cc(C(=O)N2CCC(C)CC2)c2c3ccccc3n(C)c2c1=O	Mcl1 Bid PPI 95
O=C(NCCN1C(=O)S/C(=C\c2cccs2)C1=O)[C@H](Cc1ccccc1)N1C(=O)c2ccccc2C1=O	none
CCN(C(=O)COC(=O)c1nn(-c2ccccc2)c(=O)c2ccccc12)C1CCS(=O)(=O)C1 (stereo not drawn)	none (no result: Bim-Mcl-1)
O=C(Nc1nc(-c2ccco2)c(-c2ccco2)s1)C1CC(=O)N(c2ccc3c(c2)OCCO3)C1 (stereo not drawn)	Mcl1-Noxa inh 75
O=C(/C=C/c1ccc(Cl)c(Cl)c1)NC1=NCCS1	none
O=C(Oc1ccc(/C=N/Nc2ccccc2)cc1)c1ccccc1	none
COc1ccc(C(=O)Nc2cccc(NC(C)=O)c2)cc1OC	none
Cc1ccccc1OCC(=O)Nc1ccc2c(c1)C(=O)c1ccccc1C2=O	Mcl1-Noxa inh 67
CCOC(=O)C1(Cc2cccc(OC)c2)CCCN(Cc2cc(C(C)C)n[nH]2)C1 (stereo not drawn)	none
COc1ccccc1C(=O)N=Nc1c(O)[nH]c2ccc([N+](=O)[O-])cc12	Mcl1-Noxa inh 78
Cc1ccc(NC(=O)CN2C(=O)S/C(=C\c3ccc(-c4cccc(C(=O)O)c4C)o3)C2=O)cc1C	14-3-3 Bad PPI 86.9, Mcl1-Noxa inh 78.8, eIF4E-4G inh 58.2
COc1ccc(N/C(=N\c2nc(C)cc(C)n2)NC(=O)C(C)C)cc1OC	14-3-3 Bad PPI 76
COc1ccc2[nH]c3c(=O)n(/N=C/c4ccc(OC)c(CN5CCCC5)c4)c(C)nc3c2c1	none (no result: Bim-Mcl-1)
CO/N=C(\c1nonc1N)N1CCN(c2ccc(Cl)cc2[N+](=O)[O-])CC1	none
COCCNC(=O)CSC1=N/C(=C/c2ccc(Cl)c(Cl)c2)C(=O)N1c1ccccc1F	none
Oc1ccc(-c2nnc(Nc3cccc(O)c3)c3ccccc23)cc1	Mcl1-Noxa inh 60.5 (no result: Bim-Mcl-1)
O=C(Nc1c2c(nn1-c1ccc(F)cc1)CS(=O)(=O)C2)c1ccc(S(=O)(=O)N2CCOCC2)cc1	none
COc1cc(/C=N/N(C)c2ccccc2)cc(Cl)c1O	Mcl1-Noxa inh 67
Oc1[nH]c2ccc(Br)cc2c1N=NC(=S)Nc1ccc(F)cc1	none (no result: Bim-Mcl-1)
CCN(CC)C(=O)C1CCCN(Cc2ccc(N(C)C)cc2)C1 (stereo not drawn)	none (no result: Hck-Nef inh)
CC(NC(=O)c1cc(=O)[nH]c2ccccc12)c1ccccc1 (stereo not drawn)	none
CC(C)n1cc(/C(N)=N/O)c(=O)n(Cc2ccccc2)c1=O	none (no result: Bim-Mcl-1)
O=C(Nc1ccc(Cl)c(Cl)c1)Nc1nc(-c2ccccc2)cs1	Mcl1-Noxa inh 51

Screening results deposited in PubChem by several laboratories.
